According to the supplement of paper PMC12340641:

The compounds below were run on HEK293FT dCK*-IKZF1 (assay: relative growth recovery (pomalidomide 10 uM = 100%, DMSO = 0%); higher = more growth rescue (IKZF1 fusion degradation)). Conditions: compound concentration: 5 uM; AraC concentration: 0.3 uM; overnight pretreatment + 4 days AraC.
Summary of the method: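 On day 5, whole-well imaging was used to count Hoechst 33342-stained nuclei of HEK293FT cells stably carrying a deoxycytidine kinase–IKZF1 fusion. These cells had received 5 μM compound 2 h after seeding, followed after overnight at 37 °C by a nucleoside suicide substrate at 0.3 μM plus medium for 4 days. Growth recovery was normalised on each plate against a reference degrader and vehicle, which defined 100% and 0%, and values are duplicate means from separate days.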

SMILES | relative growth recovery [%]
C[C@]12CC[C@H](O)C[C@H]1CC[C@@H]1[C@@H]2C[C@@H](O)[C@]2(C)[C@@H](C3=CC(=O)OC3)CC[C@]12O [Digoxigenin] | -10.9
Clc1ccc(N2CCN(Cc3c[nH]c4ncccc34)CC2)cc1 | 2.15
COc1cc2cc(c1Cl)N(C)C(=O)C[C@H](OC(=O)C(C)C)[C@]1(C)O[C@H]1[C@H](C)[C@@H]1C[C@@](O)(NC(=O)O1)[C@H](OC)/C=C/C=C(\C)C2 [Ansamitocin P-3] | -12.4
COc1cc([C@@H]2c3cc4c(cc3[C@H](O)[C@H]3COC(=O)[C@H]23)OCO4)cc(OC)c1OC | -11.7
COC(=O)[C@@]12OC[C@]34[C@H]([C@@H](O)[C@@H]1O)[C@@]1(C)CC(=O)C(O)=C(C)[C@@H]1C[C@H]3OC(=O)[C@H](OC(=O)/C=C(\C)C(C)C)[C@@H]24 [Bruceantin] | -12.3
CCCCCCC[n+]1ccc(-c2cc[n+](CCCCCCC)cc2)cc1 | -3.88
C[C@]12CC[C@H](O)C[C@H]1CC[C@@H]1[C@@H]2CC[C@]2(C)[C@@H](C3=CC(=O)OC3)CC[C@]12O [digitoxigenin] | -12.2
COc1cc2c(c(OC)c1OC)-c1ccc(OC)c(=O)cc1[C@@H](NC(C)=O)CC2 | -11.6
Oc1cc(Cl)ccc1Oc1ccc(Cl)cc1Cl | -0.94
O=C(N/N=C/c1ccc([N+](=O)[O-])o1)c1cc([N+](=O)[O-])cc([N+](=O)[O-])c1O | -2.9
CC[C@@]1(O)C(=O)OCc2c1cc1n(c2=O)Cc2cc3ccccc3nc2-1 [camptothecin] | -12.9
COc1cc([C@@H]2c3cc4c(cc3[C@H](O)[C@H]3COC(=O)C23)OCO4)cc(OC)c1OC (some centres not stated) [Podofilox] | -12.1
CC(=O)OC[C@]12CCC(C)=C[C@H]1O[C@@H]1[C@H](O)[C@@H](OC(C)=O)[C@@]2(C)[C@@]12CO2 [Diacetoxyscirpenol] | -12.7
O=c1n(Cl)c(=O)n(Cl)c(=O)n1Cl | -1.44
CCO[C@H]1O[C@@H]2O[C@@]3(C)CC[C@H]4[C@H](C)CC[C@@H]([C@H]1C)[C@@]24OO3 [Artemotil] | -5.64
C[C@]12CCC3C(CC[C@]4(O)C[C@@H](O)CC[C@]34C=O)[C@@]1(O)CCC2C1=CC(=O)OC1 (some centres not stated) [Strophantidin] | -11.4
c1ccc2c(c1)sc1ccccc12 | 1.72
O=c1c2ccccc2[se]n1-c1ccccc1 | -0.075
CO[C@H]1C[C@H](O[C@H]2CC[C@@]3(C)[C@H](CC[C@@H]4[C@@H]3CC[C@]3(C)[C@@H](C5=CC(=O)OC5)[C@@H](OC(C)=O)C[C@]43O)C2)O[C@@H](C)[C@@H]1O [Oleandrin] | -12.7
O=[N+]([O-])/C=C/c1ccc2c(c1)OCO2 | -13.1
CO[C@H]1[C@H](O)[C@H](O[C@H]2CC[C@@]3(C=O)[C@H](CC[C@@H]4[C@@H]3CC[C@]3(C)[C@@H](C5=CC(=O)OC5)CC[C@]43O)C2)O[C@@H](C)[C@@H]1O [Peruvoside] | -12.7
Cc1cc(O)c2c(=O)c3c(O)cc(O)c4c5c(O)cc(O)c6c(=O)c7c(O)cc(C)c8c1c2c(c34)c(c78)c65 [Hypericin] | -3.8
CCC(C)[C@H]1O[C@]2(C=C[C@@H]1C)C[C@@H]1C[C@@H](C/C=C(\C)[C@@H](OC3C[C@H](OC)C(O[C@H]4C[C@H](OC)[C@@H](O)[C@H](C)O4)[C@H](C)O3)[C@@H](C)/C=C/C=C3\CO[C@@H]4[C@H](O)C(C)=C[C@@H](C(=O)O1)[C@]34O)O2 (some centres not stated) [ABAMECTIN (avermectin B1a shown)] | -3.08
CC[C@H]1C2CC3[C@@H]4N(C)c5ccccc5[C@]45C[C@@H](C2C5O)N3[C@@H]1O (some centres not stated) | 1.42
O=C1/C(=C/c2ccccc2)C[C@@]2(O)C3Cc4ccc(O)c5c4[C@@]2(CCN3CC2CC2)[C@H]1O5 | -12.6
CO[C@@]12C(=COC(N)=O)c3c(O)c(N)c(C)c(O)c3N1C[C@@H]1N[C@@H]12 [Mitomycin C] | -6.43
CC(Cc1ccccc1)NCCC(c1ccccc1)c1ccccc1 (configuration not stated) [prenylamine] | -0.73
